About 330 (14%) of roughly 2,300 compounds showed activity. Only a sample is shown. A number with no mark means an inactive call.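 The calls were made as follows: active = median modified Z-score above 1.96; inactive = 1.96 or below.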
Tested on: HepG2 Srxn1-GFP reporter cells (+30 nM CDDO-Me)
Experiment: Srxn1-GFP intensity median modified Z-score relative to plate median; higher = stronger NRF2 / oxidative stress reporter activation, active = hit call of the paper
Conditions: 10 µM; exposure time: 24h
Summary of the method: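 HepG2 Srxn1-GFP BAC reporter cells were seeded at 20,000 per well in 96-well plates and co-exposed for 24 h to compound at 10 μM and an NRF2 activator at 30 nM, with DMSO at ≤0.1%, in three replicate plates. Cells were fixed with formaldehyde, stained with Hoechst and imaged by confocal microscopy, and cytoplasmic GFP was measured per cell, with images holding under 100 cells discarded. The reported value is the median over replicates of each plate's modified Z-score of GFP intensity. For this score, scaling used 1.4826 × median absolute deviation.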

| SMILES | Srxn1-GFP intensity median modified Z-score |
| --- | --- |
| COC1C(=O)C(=O)c2c(cc3oc(C(C)=O)c(O)c3c2O)C1=O (centres undefined) [euspeclibcmpd1523] | 0.196 |
| CC1C(=O)O[C@H]2CC34[C@H]5CC(C(C)(C)C)C36C(=O)C(O)O[C@H]6OC4(C(=O)O5)[C@@]12O (some centres undefined) [euspeclibcmpd2300] | -0.422 |
| CC1(C)CC[C@]2(C)CC[C@]3(C)C(=CCC4[C@@]5(C)CC[C@H](O)C(C)(C)C5CC[C@]43C)C2C1 (some centres undefined) [euspeclibcmpd1345] | 1.93 |
| CC(=O)O[C@@H]1CC2C(C)(C)C(=O)C=C[C@]2(C)C2CC[C@@]3(C)[C@H](c4ccoc4)OC(=O)C4O[C@]43[C@@]21C (some centres undefined) [euspeclibcmpd1359] | 23.9 (active) |
| CN(C)CCOC(=O)COc1ccc(Cl)cc1 [euspeclibcmpd1131] | -0.393 |
| COc1ccc2c(c1)O[C@@H]1COc3cc(OC)c(OC)cc3C1C2=O (some centres undefined) [euspeclibcmpd1700] | 22.8 (active) |
| CNC(C)[C@@H]1CC[C@@H](N)[C@@H](OC2[C@@H](N)C[C@@H](N)[C@H](OC3OC[C@](C)(O)[C@H](NC)[C@H]3O)[C@H]2O)O1 (some centres undefined) [euspeclibcmpd820] | -0.00227 |
| COc1cccc(-c2cc(=O)c3cc(OC)ccc3o2)c1 [euspeclibcmpd1659] | -0.339 |
| COc1cc(C(=O)N2CCOCC2)cc(OC)c1OC [euspeclibcmpd666] | 0.129 |
| COc1cc(C(=O)O)cc(OC)c1O [euspeclibcmpd1648] | 0.178 |
| NC[C@@H]1O[C@H](O[C@@H]2[C@@H](CO)OC(O[C@@H]3[C@@H](O)[C@H](N)C[C@H](N)[C@H]3O[C@H]3O[C@H](CO)[C@@H](O)[C@H](O)[C@H]3N)[C@@H]2O)[C@H](N)[C@@H](O)[C@@H]1O (some centres undefined) [euspeclibcmpd563] | -0.129 |
| NC(=O)C(c1ccccc1)(c1ccccc1)C1CCN(CCc2ccc3c(c2)CCO3)C1 (centres undefined) [euspeclibcmpd914] | -0.0168 |
| CCn1c(O)c(-c2ccccc2)[nH]c1=O [euspeclibcmpd780] | -0.504 |
| CC(=O)Oc1ccccc1C(=O)O [euspeclibcmpd28] | 61 (active) |
| C[N+](C)(C)C[C@H](O)CC(=O)O [euspeclibcmpd2087] | -0.18 |
| CN(C)CCCOc1nn(Cc2ccccc2)c2ccccc12 [euspeclibcmpd892] | -0.182 |
| CC1(C)SC2C(NC(=O)C(N)c3ccc(O)cc3)C(=O)N2[C@H]1C(=O)O (some centres undefined) [euspeclibcmpd23] | -0.305 |
| COc1cc(O)cc(OC)c1OC [euspeclibcmpd1601] | -0.369 |
| CC(=O)OCC(=O)[C@@]1(O)CCC2C3CC=C4CC(=O)CC[C@]4(C)C3C(=O)C[C@@]21C (some centres undefined) [euspeclibcmpd74] | -0.793 |
| CC1(C)NC(=O)N(c2ccc([N+](=O)[O-])c(C(F)(F)F)c2)C1=O [euspeclibcmpd654] | 0.519 |
| CC(C)CCCC(C)C1CCC2C3CC[C@H]4C[C@H](O)CC[C@]4(C)C3CC[C@]12C (some centres undefined) [euspeclibcmpd2260] | -0.325 |
| COc1ccc2oc(-c3ccccc3)c(OC)c(=O)c2c1 [euspeclibcmpd1782] | 1.28 |

| SMILES | Srxn1-GFP intensity median modified Z-score |
| --- | --- |
| O=C(O)C1CSCN1C(O)c1ccc(O)[nH]1 (centres undefined) [euspeclibcmpd1087] | -0.1 |
| Oc1c(Cl)cc(Cl)c(Cl)c1Cc1c(O)c(Cl)cc(Cl)c1Cl [euspeclibcmpd146] | 44.1 (active) |
| O=C(O)CN(CCN(CC(=O)O)CC(=O)O)CC(=O)O | 2.26 (active) |
| COc1ccc(C(=O)NCc2ccc(OCCN(C)C)cc2)cc1OC [euspeclibcmpd1095] | 0.331 |
| COC(=O)c1c(C)cc(O)cc1O [euspeclibcmpd2120] | -0.435 |
| C/C=C/CC(C)C(O)C1C(=O)NC(CC)C(=O)N(C)CC(=O)N(C)C(CC(C)C)C(=O)NC(C(C)C)C(=O)N(C)C(CC(C)C)C(=O)NC(C)C(=O)NC(C)C(=O)N(C)C(CC(C)C)C(=O)N(C)C(CC(C)C)C(=O)N(C)C(C(C)C)C(=O)N1C (centres undefined) [euspeclibcmpd445] | 8.19 (active) |
| C[C@]12C=CC(=O)CC1=CCC1C2[C@@H](O)C[C@@]2(C)C1CC[C@]2(O)C(=O)COP(=O)(O)O (some centres undefined) [euspeclibcmpd2287] | 0.582 |
| CC(C)CCCC(C)[C@H]1CCC2C3CC=C4CC(=O)CC[C@]4(C)C3CC[C@@]21C (some centres undefined) [euspeclibcmpd1330] | -0.35 |
| C1N2CN3CN1CN(C2)C3 [euspeclibcmpd187] | 9.99 (active) |
| CC1OC(O[C@H]2/C=C/C=C/C=C/C=C/C=C/C=C/C=C/[C@H](C)[C@@H](O)[C@@H](C)[C@H](C)OC(=O)CC(O)CC(O)CCC(O)C(O)CC(O)C[C@]3(O)C[C@H](O)C(C(=O)O)C(C2)O3)C(O)[C@H](N)C1O (some centres undefined) [euspeclibcmpd24] | 1.97 (active) |
| COc1cc(C(=O)O)cc(OC)c1O | 1.18 |
| CCCCCCCCCCC[C@@H](C[C@H]1OC(=O)C1CCCCCC)OC(=O)C(CC(C)C)NC=O (some centres undefined) [euspeclibcmpd681] | -0.557 |
| CC(=O)Nc1ccc(OC(=O)c2ccccc2O)cc1 [euspeclibcmpd1988] | -0.258 |
| CC(C=C/C=C(C)/C=C/C1=C(C)CCCC1(C)C)=CC(=O)O [euspeclibcmpd2414] | 3.46 (active) |
| COC1CC2CCC(C)C(O)(O2)C(=O)C(=O)N2CCCCC2C(=O)OC(C(C)CC2CCC(O)C(OC)C2)CC(=O)/C(C)=C/C(C)C(O)C(OC)C(=O)C(C)CC(C)/C=C/C=C/C=C/1C (centres undefined) [euspeclibcmpd645] | 2.8 (active) |
| CC1(C)OC2CC3C4CC(F)=C5CC(=O)CCC5(C)C4C(O)CC3(C)C2(C(=O)CO)O1 (stereo not drawn) [euspeclibcmpd1953] | -0.815 |
| O=C(c1ccccc1)c1ccc(Cl)cc1O | 1.14 |
| C=C(C)[C@@H]1CC[C@]2(C)CC[C@]3(C)[C@@H](CCC4[C@@]5(C)CC[C@H](O)C(C)(C)C5CC[C@]43C)C12 (stereo partly drawn) [euspeclibcmpd1455] | -0.31 |
| CC(=O)Nc1cccc(O)c1 [euspeclibcmpd1259] | -0.0594 |
| OC[C@@H](O)[C@@H](O)[C@@H](O)[C@H](O)[C@@H](O)CO [euspeclibcmpd1702] | -0.744 |
| Nc1ccc(S(N)(=O)=O)cc1 [euspeclibcmpd1042] | -0.418 |
| CC(=O)O[C@@H]1C[C@@]2(C)C(CC[C@@H]2C(C)=O)C2CC=C3CC(=O)CC[C@]3(C)C21 (some centres undefined) [euspeclibcmpd1433] | 0.0291 |

| SMILES | Srxn1-GFP intensity median modified Z-score |
| --- | --- |
| CCC(C)(C)c1ccc(CC(C)CN2C[C@@H](C)O[C@@H](C)C2)cc1 (stereo partly drawn) [euspeclibcmpd489] | 1.75 |
| CC1O[C@@H](Oc2c(-c3ccc(O)c(O)c3)oc3cc(O)cc(O)c3c2=O)[C@H](O)[C@H](O)[C@H]1O (stereo partly drawn) [euspeclibcmpd1694] | -0.35 |
| C=C1c2c(Cl)ccc(O)c2C(=O)C2C(=O)[C@]3(O)C(=O)C(C(N)=O)C(=O)C(N(C)C)[C@@H]3[C@@H](O)[C@H]12 (some centres undefined) [euspeclibcmpd381] | 0.0643 |
| COc1[nH]cnc(=NS(=O)(=O)c2ccc(N)cc2)c1OC [euspeclibcmpd917] | -0.467 |
| [O-][n+]1cccc(CO)c1 [euspeclibcmpd1263] | -0.263 |
| O=C(O)CN(CCN(CC(=O)O)CC(=O)O)CC(=O)O [euspeclibcmpd2457] | -0.0932 |
| COC(=O)C1=C(C)N=C(C)C(C(=O)OC)C1c1ccccc1[N+](=O)[O-] (centres undefined) [euspeclibcmpd208] | -0.363 |
| O=c1cc(-c2ccccc2)oc2cccc(O)c12 [euspeclibcmpd2071] | -0.0825 |
| O=C(O)c1cccnc1 [euspeclibcmpd2043] | -0.519 |
| CC(C)C(=O)Nc1ccc([N+](=O)[O-])c(C(F)(F)F)c1 [euspeclibcmpd362] | 3.07 (active) |
| O=c1c(O)c(-c2ccccc2)oc2ccccc12 [euspeclibcmpd1679] | 1.3 |
| O=C1OC(c2ccc(O)cc2)(c2ccc(O)cc2)c2ccccc21 [euspeclibcmpd234] | 1.62 |
| CC1(C)CC[C@]2(C(=O)O)CC[C@]3(C)C(=CCC4[C@@]5(C)CC[C@@H](O)C(C)(C)C5CC[C@]43C)C2C1 (some centres undefined) [euspeclibcmpd1603] | 4.09 (active) |
| CCCCC(=O)Oc1ccccc1C(=O)O [euspeclibcmpd1887] | 14.5 (active) |
| COC(=O)CCC(C)[C@H]1CCC2C3C(C[C@H](O)[C@@]21C)[C@@]1(C)CC[C@@H](O)C[C@H]1C[C@H]3O (stereo partly drawn) [euspeclibcmpd1539] | -0.423 |
| CC(C)(C)CC(C)(C)c1ccc(OCCOCC[N+](C)(C)Cc2ccccc2)cc1 [euspeclibcmpd33] | 9.81 (active) |
| Cc1nc(COP(=O)(O)O)cc2c1[O][Mn][O]c1c(cc(COP(=O)(O)O)nc1C)CN(CC(=O)O)CCN(CC(=O)O)C2 [euspeclibcmpd2441] | 1.06 |
| N=C(N)N=C(N)NCCc1ccccc1 [euspeclibcmpd898] | 4.79 (active) |
| CC(=O)CC(c1ccc([N+](=O)[O-])cc1)c1c(O)c2ccccc2oc1=O (centres undefined) [euspeclibcmpd502] | -0.425 |
| O=C(O)C1CC([C@H]2CCCCN2)CN2CCCCC12 (some centres undefined) [euspeclibcmpd1560] | 0.315 |

From the supplement of paper PMC10498489
